An excerpt weighted towards active compounds, which were near 11% of everything screened.
HP1b binding inh: blocks HP1-beta chromodomain binding to methylated histone tails; P83916; AlphaScreen HP1-beta / biotin-H3K9me3 peptide binding; Potency, µM (titrated, usually from 114 µM), for inactives: at the top dose activity change, negative = inhibition, most hits filed as inhibitors; 390,000 compounds, 0.56% hits; also: nearly all actives have a fitted effect of over 70% in size
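AlphaScreen: HP1-beta (50 nM) preformed 30 min with biotin-H3(1-18)K9me3 peptide (50 nM) in PBS pH 7.4, 0.01% Tween-20. Compound added for 30 min at RT, then streptavidin donor/nickel chelate acceptor beads (10 ug/mL) for 30 min.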
BAZ2B inh: inhibitors of human BAZ2B bromodomain. Q9UIF8. AID 504333. AlphaScreen BAZ2B-H3K14Ac peptide displacement. 360,000 compounds, 4.4% hits. Potency, µM (series often up to 114 µM), for the others: top-dose activity change, negative = inhibition, most hits filed as inhibitors; also: % is scaled to controls: 0 for no effect and ±100 for the full control effect; nearly all actives have a fitted effect of over 60% in size
Target sequence (Q9UIF8 whole entry, looked up): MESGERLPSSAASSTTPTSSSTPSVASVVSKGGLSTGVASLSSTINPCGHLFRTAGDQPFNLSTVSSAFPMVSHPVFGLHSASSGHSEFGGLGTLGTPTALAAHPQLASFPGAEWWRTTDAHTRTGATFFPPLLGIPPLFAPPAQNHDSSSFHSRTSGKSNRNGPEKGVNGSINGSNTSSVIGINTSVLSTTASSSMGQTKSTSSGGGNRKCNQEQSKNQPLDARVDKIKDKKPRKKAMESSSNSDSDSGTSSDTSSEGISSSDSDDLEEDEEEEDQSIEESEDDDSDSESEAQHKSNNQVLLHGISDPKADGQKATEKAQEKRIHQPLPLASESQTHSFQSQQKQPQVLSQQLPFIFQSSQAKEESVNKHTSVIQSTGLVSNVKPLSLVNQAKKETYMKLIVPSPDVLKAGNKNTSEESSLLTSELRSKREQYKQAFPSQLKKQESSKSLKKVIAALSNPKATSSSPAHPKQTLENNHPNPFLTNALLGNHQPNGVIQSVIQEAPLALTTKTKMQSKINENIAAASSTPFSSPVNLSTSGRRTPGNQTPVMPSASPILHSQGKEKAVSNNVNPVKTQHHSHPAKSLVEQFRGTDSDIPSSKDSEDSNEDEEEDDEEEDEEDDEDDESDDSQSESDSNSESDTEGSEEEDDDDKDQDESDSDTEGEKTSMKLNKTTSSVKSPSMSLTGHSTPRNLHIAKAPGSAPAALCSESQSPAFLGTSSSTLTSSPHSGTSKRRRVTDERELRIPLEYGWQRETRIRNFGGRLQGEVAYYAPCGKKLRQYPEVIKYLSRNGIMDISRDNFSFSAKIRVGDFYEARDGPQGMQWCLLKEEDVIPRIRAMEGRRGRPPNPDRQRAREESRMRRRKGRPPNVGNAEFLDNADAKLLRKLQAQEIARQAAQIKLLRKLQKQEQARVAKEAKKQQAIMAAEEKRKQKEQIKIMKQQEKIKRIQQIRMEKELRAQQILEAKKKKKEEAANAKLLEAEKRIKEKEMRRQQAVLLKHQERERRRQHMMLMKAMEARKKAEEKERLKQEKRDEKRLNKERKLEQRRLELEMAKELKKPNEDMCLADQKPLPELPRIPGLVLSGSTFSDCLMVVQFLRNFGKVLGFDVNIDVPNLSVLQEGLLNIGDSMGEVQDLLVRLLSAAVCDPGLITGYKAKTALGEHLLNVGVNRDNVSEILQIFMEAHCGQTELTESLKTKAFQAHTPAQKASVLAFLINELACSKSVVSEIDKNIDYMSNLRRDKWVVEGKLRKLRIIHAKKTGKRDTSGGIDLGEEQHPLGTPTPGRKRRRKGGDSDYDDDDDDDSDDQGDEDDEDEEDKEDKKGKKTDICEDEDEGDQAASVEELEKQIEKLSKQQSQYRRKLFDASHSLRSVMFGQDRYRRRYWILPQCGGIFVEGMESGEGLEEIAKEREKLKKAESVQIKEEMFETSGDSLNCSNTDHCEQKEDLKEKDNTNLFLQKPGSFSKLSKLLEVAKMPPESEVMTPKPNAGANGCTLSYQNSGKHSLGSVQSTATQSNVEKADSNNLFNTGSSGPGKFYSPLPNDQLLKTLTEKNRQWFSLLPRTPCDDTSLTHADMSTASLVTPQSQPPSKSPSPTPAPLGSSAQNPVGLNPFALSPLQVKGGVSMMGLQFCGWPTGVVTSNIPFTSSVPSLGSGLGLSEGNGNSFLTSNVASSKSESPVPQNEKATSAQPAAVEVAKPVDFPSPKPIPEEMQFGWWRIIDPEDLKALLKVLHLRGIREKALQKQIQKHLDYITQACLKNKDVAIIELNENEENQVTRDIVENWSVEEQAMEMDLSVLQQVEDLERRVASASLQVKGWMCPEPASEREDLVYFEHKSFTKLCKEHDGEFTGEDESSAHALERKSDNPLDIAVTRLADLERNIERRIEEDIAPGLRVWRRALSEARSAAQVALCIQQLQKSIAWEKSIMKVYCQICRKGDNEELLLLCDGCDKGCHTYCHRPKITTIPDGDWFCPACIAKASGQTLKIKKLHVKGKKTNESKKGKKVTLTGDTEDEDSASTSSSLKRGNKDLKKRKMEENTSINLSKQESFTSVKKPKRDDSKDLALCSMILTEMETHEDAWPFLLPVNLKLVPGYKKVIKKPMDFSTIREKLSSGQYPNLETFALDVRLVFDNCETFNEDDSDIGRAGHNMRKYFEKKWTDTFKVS
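BAZ2B (50 nM) with biotin-H3(5-23)K14Ac peptide (50 nM) in PBS pH 7.4, 0.01% Tween-20, preformed 30 min, then compound 30 min at room temperature; top concentration 110uM. AlphaScreen streptavidin donor/nickel chelate acceptor beads (10 ug/mL final), 20 min dark, signal read.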
JMJD2A Tudor: inhibitors of human JMJD2A Tudor domain; Potency, µM (highest dose often 114 µM), without a hit: at the top dose activity change, negative = inhibition, most hits filed as inhibitors; AID 504339; O75164; 390,000 compounds, 4.4% hits; AlphaScreen JMJD2A-Tudor / H3K4me3 peptide binding; also: % is scaled to controls: 0 for no effect and ±100 for the full control effect; nearly all actives have a fitted effect of over 50% in size
VDR inhibitor: inhibitors of human vitamin D receptor; VDR-SRC2-3 peptide fluorescence polarization, 2 h; Potency, µM, for inactives: max response, negative = inhibition, most hits filed as inhibitors; 400,000 compounds, 0.93% hits; also: % is scaled to controls: 0 for no effect and ±100 for the full control effect
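FP read-out; VDR + SRC2-3 coactivator peptide; 23 nl compound by pintool; 2 h RT incubation; reagents held at 4 deg C, protected from light.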
G9a inh: G9a (human) methyltransferase inhibition. G9a H3K9 monomethylation, AlphaScreen, 2 h. Q96KQ7. AID 504332. 350,000 compounds, 8.8% hits. Potency, µM (highest dose often 102 µM), inactives show top-dose activity, negative = inhibition, hits mostly inhibitors; also: % is scaled to controls: 0 for no effect and ±100 for the full control effect; nearly all actives have a fitted effect of over 75% in size
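G9a (20 nM) was preincubated 15 min with compound, then reacted 2 h at room temperature with 500 nM biotin-H3K9 peptide and 20 µM SAM. Monomethyl-H3K9 detected by AlphaScreen using anti-H3K9me1 antibody.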
PLK1 PBD block: inhibitors of human PLK1 polo-box domain binding | P53350 | Plk1 PBD binding of FITC phosphopeptide, fluorescence polarization | Potency, µM, without a hit: max response, negative = inhibition, usual class: inhibitors | 360,000 compounds, 2.8% hits | AID 720504; also: series mostly up to about 57 µM; % is scaled to controls: 0 for no effect and ±100 for the full control effect; nearly all actives have a fitted effect of over 65% in size
An asterisk follows results filed as active; ? = inconclusive; nt = no result given; [ ] = another dose, or the depositor's remark. Calls follow the shape of the dose curve; as a rule, active = well fitted curve in the direction sought with a large enough effect; inconclusive = small, poorly fitted or top-dose-only effect, or another doubt; inactive = no such curve, though single readings can be large; an effect the other way counts as inactive or inconclusive. Potency is read from the fitted curve at half-maximal effect.

SMILES	HP1b binding inh	BAZ2B inh	JMJD2A Tudor	VDR inhibitor	G9a inh	PLK1 PBD block
CC[C@H]1C(c2cccc(Cl)c2)=NN(c2ccccc2)[C@@H]1CO	nt	nt	nt	?	27.0%	nt
CC(C)(c1ccc(O)cc1)c1ccc(O)c(C(=O)O)c1	nt	nt	nt	nt	nt	-5.8%
CC(=O)c1ccc(N2CCN(c3ccc(NC(=O)c4cccs4)cc3C(=O)O)CC2)cc1	-6.5%	-2.8%	-16.7%	12.1%	5.4%[59 µM]	nt
CCC1CCCCN1C(=O)c1c[nH]c2ccc(S(=O)(=O)Nc3cccc(OC)c3)cc2c1=O (stereo unspecified)	-16.0%	-6.0%	-17.3%	4.9%	-36.2%[59 µM]	nt
CC(=NNC(=S)N1CCCCC1)c1cccc(C)n1	?	nt	25.1µM*	0.3%	nt	?
Cc1ccc(C(=O)OCC(=O)N(CC(C)C)c2c(N)n(Cc3ccccc3)c(=O)[nH]c2=O)s1	22.7%	-5.7%	-4.2%	5.8%	79.4µM*	0.3%
COc1cc(C(C)=O)ccc1OCC(O)CN1CCN(c2ccc(C)c(C)c2)CC1 (stereo unspecified)	7.8%	-34.8%	-27.2%	-15.4%	-7.5%[0.501 µM]	8.3%
COc1cc(OC)c(OC)cc1CN1CCc2ccccc2C1	?	?	56.2µM*	-6.7%	12.6µM*	-2.8%
C#CCSc1nccc(-c2nn(-c3ccc(C)cc3)ccc2=O)n1	?	-2.2%	79.4µM*	?	-38.1%[12.7 µM]	26.7µM*
O=C(CCCC[C@@H]1SC[C@H]2NC(=O)N[C@H]12)Nc1ccc(C(=O)O)cc1	nt	nt	nt	12.3%	nt	nt
COc1ccc(Cc2noc(CN(C)CCc3ccccc3)n2)cc1OC	18.6%	-11.6%	-7.6%	-10.0%	nt	-11.7%
C/C(=N\NC(=O)CCn1nnc2ccccc21)c1ccco1	18.6%	1.3%	-20.0%	-14.6%	12.2%	-28.5%
O=c1oc2ccccc2n1CCCOc1ccccc1Cl	110.6%	105.0%	80.5%	4.4%	64.9%[59 µM]	nt
CC(C)C(=O)Nc1cccc(C(=O)Nc2nnc(C(C)C)s2)c1	40.8%	10.5%	0.3%	18.3%	0.5%[59 µM]	-3.3%
COc1ccc(C2C(C(C)=O)=C(O)C(=O)N2c2cccnc2)c(OC)c1 (stereo unspecified)	16.1%	?	25.1µM*	0.2%	-2.6%[59 µM]	-3.8%
O=C(c1cc(Br)ccc1Cl)N1CCN(c2ncccn2)CC1	4.8%	11.2%	?	?	-5.7%	29.9µM*
CCOc1cc(C2C(C(=O)c3ccco3)=C(O)C(=O)N2CC2CCCO2)ccc1O (stereo unspecified)	0.1%	-20.1%	-15.8%	-17.2%	44.7µM*	0.9%
COc1cc(/C=C2\C(=N)N3N=C(S(C)(=O)=O)SC3=NC2=O)cc(OC)c1OCCOc1cccc(C)c1	-15.3%	?	?	?	?	29.9µM*
COc1ccc(OCC(=O)NCC2(N3CCN(C)CC3)CCCCC2)cc1	42.3%	-4.9%	-15.6%	-5.9%	-6.6%[59 µM]	nt
COc1ccc(NC(=O)c2cc(-c3sc(NC(=O)c4ccccc4)nc3C)n(Cc3ccccc3)n2)cc1	nt	nt	nt	nt	nt	-4.1%
Cc1nn(-c2ccccc2)c(Cl)c1/C=N/N1CCN(c2ccccn2)CC1	33.6%	-1.1%	2.1%	5.0%	13.4%[0.0925 µM]	-11.6%
COc1cc(/C=C2\SC(=S)N(NC(=O)c3cccnc3)C2=O)ccc1O	-19.2%	44.7µM*	-16.3%	-22.9%	?	30.8%
Cc1ccc(-n2nc(C)c(C(=O)O)n2)c(C)c1	8.3%	-4.3%	-10.1%	-6.4%	79.4µM*	-18.4%
O=C1/C(=C/c2cccnc2)SC(=S)N1CC1CCCO1 (stereo unspecified)	-16.1%	-35.2%	-35.4%	-7.5%	-20.1%	-8.0%
COc1cc(/C=C(\C#N)c2nc3c(s2)CCCC3)ccc1O	nt	56.2µM*	nt	nt	?	nt
SMILES	HP1b binding inh	BAZ2B inh	JMJD2A Tudor	VDR inhibitor	G9a inh	PLK1 PBD block
Cc1cc(C(=O)CSc2nncs2)c(C)n1Cc1ccco1	-0.8%	?	-25.4%	-5.5%	?	-8.5%
CC1Cc2cc(/C(O)=C3/C(=O)C(=O)N(CCCN(C)C)C3c3ccncc3)ccc2O1 (stereo unspecified)	27.4%	8.9%	7.8%	13.0%	-5.8%[12.7 µM]	-1.1%
CC(C)NC(=O)C1(C)CCN1C(=O)c1ccccc1Oc1ccccc1 (stereo unspecified)	nt	nt	nt	nt	nt	-4.4%
CC[n+]1c(/C=C2/C=C(C)CC(C)(C)C2)sc2ccc(OC)cc21	20µM*	56.2µM*	50.1µM*	?	-37.3%[12.7 µM]	21.2µM*
COc1cccc2cc(C(=O)NCCc3ccccc3)oc12	44.0%	-28.4%	13.8%	?	-0.8%	-18.0%
COc1ccc(CNc2nc(NCc3ccc(OC)cc3)n(C(=O)c3ccncc3)n2)cc1	-3.7%	?	?	6.0%	nt	0.2%
COc1ccc(CN(CC2CCCO2)C(=O)c2cc3sccc3n2C)c(OC)c1 (stereo unspecified)	-21.9%	56.2µM*	?	-0.5%	?	-7.1%
Cc1ccc2oc(Nc3nc(C)c(C)c(C)n3)nc2c1	44.0%	-9.4%	-16.6%	-21.3%	23.0%	-4.7%
Cc1ccc(NC(=O)c2oc3ccccc3c2NC(=O)C2CCCCC2)cc1	83.9%	20.7%	79.4µM*	11.8%	31.6%[59 µM]	nt
CC(=O)Nc1ccc(NC(=O)c2cc([N+](=O)[O-])cc([N+](=O)[O-])c2)cc1	27.4%	?	-29.2%	-1.8%	50.1µM*	-6.2%
CCOc1ccc2c(c1)c(=O)c(C(=O)c1ccc(CC)cc1)cn2CC(=O)Nc1ccccc1C	16.0%	-36.3%	-20.2%	-19.4%	2.7%[59 µM]	nt
CCN(CC(=O)Nc1ccc(NC(C)=O)cc1)C(=O)/C=C/c1cn(Cc2ccccc2)nc1-c1cccnc1	24.9%	1.9%	-16.7%	7.8%	14.1µM*	9.0%
O=C(O)CCCNC(=O)/C=C/c1ccco1	35.5µM*	12.6µM*	7.94µM*	-14.2%	nt	?
Cc1cc(C(=O)COC(=O)CC2Sc3ccccc3NC2=O)c(C)n1-c1ccc(Br)cc1 (stereo unspecified)	-1.8%	-38.7%	-27.1%	-22.6%	56.2µM*	-7.7%
CN(CC(=O)Nc1cccc(Cl)c1)S(=O)(=O)c1ccc2[nH]c3c(c2c1)CCCC3	6.3%	-29.2%	-36.0%	16.7%	?	nt
CC(CNC(=O)Cn1c(-c2cccs2)cc2ccccc21)c1ccccc1 (stereo unspecified)	51.4%	1.1%	-1.3%	9.6%	-2.2%[59 µM]	nt

From PubChem
